In PubChem BioAssay (NCI):
This is part of a sample that, as a whole, favours compounds with a hit. Of some 83,000 tested, about 20% had one in any assay.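 Negative percent growth values reflect cell death: -40 means 40% of the cells present at the start died, and -100 means all died.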 Unmarked numbers belong to inactive results. Activity calls are given as the source filed them. The calls were made as follows: active = growth percent below 10; inactive = the rest.

Experiments:
Experiment in all cases: NCI-60 one-dose screen, 48 h (100 = growth as untreated, 0 = no growth, -100 = all killed)
Conditions in all cases: 10 µM
SR leukemia = test system: SR leukemia
RPMI-8226 leukemia = test system: RPMI-8226 leukemia
OVCAR-8 ovarian = test system: OVCAR-8 ovarian
OVCAR-5 ovarian = test system: OVCAR-5 ovarian
OVCAR-4 ovarian = test system: OVCAR-4 ovarian
SK-OV-3 ovarian = test system: SK-OV-3 ovarian
IGROV1 ovarian = test system: IGROV1 ovarian
OVCAR-3 ovarian = test system: OVCAR-3 ovarian
HS 578T breast = test system: HS 578T breast
NCI/ADR-RES ovarian = test system: NCI/ADR-RES ovarian

| Compound | growth (SR leukemia) | growth (RPMI-8226 leukemia) | growth (OVCAR-8 ovarian) [%] | growth (OVCAR-5 ovarian) [%] | growth (OVCAR-4 ovarian) [%] | growth (SK-OV-3 ovarian) [%] | growth (IGROV1 ovarian) | growth (OVCAR-3 ovarian) | growth (HS 578T breast) [%] | growth (NCI/ADR-RES ovarian) [%] |
| --- | --- | --- | --- | --- | --- | --- | --- | --- | --- | --- |
| c1cc2cccc3c4cccc5cccc(c(c1)c23)c54 | 108% | 113% | 112 | 106 | 95.5 | 94.1 | 125% | 108% | 112 | 108 |
| Cc1ccc(N)cc1[N+](=O)[O-] | 115% | 116% | 103 | 116 | 83.3 | 112 | 110% | 115% | 113 | 102 |
| O=c1[nH]n(-c2ccccc2)c(=O)cc1Cl | 87.8% | 97.5% | 101 | 104 | 112 | 103 | 102% | 108% | 111 | 107 |
| CC1(C)OC(=O)C(c2ccsc2)C(=O)O1 | 103% | 103% | 109 | 105 | 102 | 106 | 103% | 106% | 99 | 97.7 |
| Sc1ccc(Nc2c3ccccc3nc3ccccc23)cc1 | 80.5% | 44.2% | 106 | 99.2 | 95.6 | 79.2 | 89.3% | 100% | 112 | 51.3 |
| CC(=O)c1ccc2c(ccc3ccccc32)c1 | 97.2% | 101% | 94.7 | 104 | 100 | 112 | 101% | 115% | 107 | 108 |
| CN(c1ccccc1)c1ncnc2c1ncn2C | 98.2% | 106% | 102 | 121 | 103 | 105 | 118% | 111% | 103 | 105 |
| Cc1ccccc1N=C(c1ccccc1)C1C(=O)c2ccccc2C1=O | 27% | 59.9% | 97.4 | 103 | 101 | 61.8 | 55.3% | 71.9% | 83 | 80.2 |
| CCOC(=O)c1ccc(NC(=S)P(=O)(c2ccccc2)c2ccccc2)cc1 | 69.3% | 64.4% | 107 | 105 | 99.6 | 107 | 110% | 92.2% | 96.4 | 101 |
| CCOC(=O)c1ccc(Nc2sc(C(=O)c3cccc([N+](=O)[O-])c3)c(N)c2C#N)cc1 | -28.3% (active) | -3.9% (active) | 35.7 | 38.1 | 33.1 | 27.6 | -6.69% (active) | -44.8% (active) | 15.5 | 26.8 |
| CCOC(=O)Nc1nn[nH]n1 | 103% | 106% | 111 | 92.3 | 111 | 116 | 110% | 103% | 93.7 | 103 |
| COC(=O)/C=C/C(=O)NC(N)=O | 95.9% | 103% | 99.5 | 98.3 | 98.5 | 96.2 | 116% | 107% | 107 | 109 |
| Cc1cccc([N+](=O)[O-])c1Cl | 117% | 103% | 99.6 | 96.4 | 109 | 107 | 112% | 106% | 98.1 | 92.8 |
| C[N+](C)=c1ccc2nc3c(cc(Nc4ccccc4)c4ccccc43)oc-2c1 | 22.1% | 31.7% | 54.4 | 80.7 | 21.3 | 65.3 | 67.3% | -28.6% (active) | 63.6 | 57.3 |
| Cc1ccc(O)c(C(=O)c2ccccc2)c1 | 113% | 113% | 111 | 96.3 | 110 | 119 | 113% | 104% | 108 | 105 |
| Cc1cc(OCCO)cc(C)c1Cl | 124% | 102% | 106 | 115 | 122 | 117 | 113% | 118% | 104 | 108 |
